HT1080 IDH1KD tx: HT-1080 IDH1 knockdown cell toxicity (counter line). HT-1080 IDH1 knockdown viability, ATP luminescence, 48 h. Potency, µM (titrated, usually from 46.1 µM), inactives show top-dose activity, negative = toxicity, usual class: cytotoxic. 360,000 compounds, 2% hits. AID 686971;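 also: 0% = DMSO wells and -100% = cell-free medium wells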
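Assay cells: HT-1080 with IDH1 knockdown, 750 per well, RPMI/5% FBS. Exposure: 48 h at 37 °C following 2 h pre-incubation. Read: CellTiter-Glo luminescence; fitted concentration-response, curve class assigned.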
TDP1 cell CPT: growth inhibition of DT40 Tdp1-/-;hTDP1 cells with camptothecin (screen for TDP1 inhibitors) | chicken DT40 Tdp1-/-;hTDP1 cells + 20 nM CPT, ATP luminescence, 48 h | Potency, µM (titrated, usually from 46.2 µM), for the others: at the highest dose activity change, negative = growth inhibition, actives largely listed as inhibitors | 420,000 compounds, 12% hits; also: nearly all actives have a fitted effect of over 55% in size
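Chicken DT40 Tdp1-/- cells complemented with human TDP1, 400 cells/well, exposed to compounds plus 20 nM camptothecin for at least 48 h at 37 C; viability read as ATP content by CellTiter-Glo luminescence.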
TDP1 cell noCPT: qHTS for Inhibitors of human tyrosyl-DNA phosphodiesterase 1 (TDP1): qHTS in cells in absence of CPT. 420,000 compounds, 15% hits. AID 686978, 2013. Potency, µM (top dose mostly 46.2 µM), for the others: at the top dose activity change, negative = growth inhibition, usual class: inhibitors. DT40 Tdp1-/- hTDP1 cells, no CPT, ATP luminescence, 48 h; also: nearly all actives have a fitted effect of over 55% in size
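Seeded 400 DT40-hTDP1 cells/well (vehicle DMSO, no 20 nM CPT); pinned compounds; ≥48 hr at 37 °C; CellTiter-Glo luminescence as viability measure.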
HT1080-NT tox: kills 2HG-producing HT-1080-NT fibrosarcoma cells; HT-1080-NT fibrosarcoma viability, CellTiter-Glo ATP luminescence, 48 h; Potency, µM (series often up to 46.1 µM), for the others: at the top dose activity, negative = less viability, hits mostly cytotoxic; 360,000 compounds, 1.6% hits;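 also: NT is the 2HG producing partner of a matched IDH1 knockdown line; 0% = DMSO-treated cells and -100% = media-only wells without cells; nearly all actives have a fitted effect of over 55% in size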
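Viability by CellTiter-Glo luminescence after 48 h compound exposure at 37C of HT-1080-NT cells (750/well, RPMI, 5% FBS). % activity scaled between DMSO wells and medium-only wells, then curve-fitted and categorized by curve class.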
KB-V1 cytotox: kills drug-selected multidrug resistant KB-V1 cells | KB-V1 MDR cells viability, CellTiter-Glo, 72 h | Potency, µM (top dose mostly 46.1 µM), hits mostly cytotoxic | 400,000 compounds, 3.4% hits | AID 1347076; also: nearly all actives have a fitted effect of over 60% in size
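Cells of the MDR subline KB-V1 are plated, dosed with compound at multiple concentrations, and incubated 72 h at 37 degrees C; CellTiter-Glo is then added and luminescence read after 10 min.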
KB-3-1 cytotox: KB-3-1 parental cell cytotoxicity; KB-3-1 viability, CellTiter-Glo ATP luminescence, 72 h; Potency, µM (highest dose often 46.1 µM), actives largely listed as cytotoxic; 400,000 compounds, 1.4% hits; also: nearly all actives have a fitted effect of over 60% in size
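Here the drug-naive KB-3-1 line serves as comparator for MDR sub-line selectivity; cells received compound titrations, 72 h at 37 °C, then CellTiter-Glo readout.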
* = called active by the depositor; i = inactive; ? = inconclusive; · = no result shown; [ ] = dose if it differs, or a comment. This is a sample that favours compounds with a hit; in the whole collection about 19% have one here. Calls follow the shape of the dose curve; as a rule, active = well fitted curve in the direction sought with a large enough effect; inconclusive = small, poorly fitted or top-dose-only effect, or another doubt; inactive = no such curve, though single readings can be large; an effect the other way counts as inactive or inconclusive. Unless noted, % is scaled to controls: 0 for no effect and ±100 for the full control effect; potency is read from the fitted curve at half-maximal effect.

SMILES	HT1080 IDH1KD tx	TDP1 cell CPT	TDP1 cell noCPT	HT1080-NT tox	KB-V1 cytotox	KB-3-1 cytotox
CC1=C2C3OC(=O)C(C)C3CCC2(C)C=C(Br)C1=O (centres undefined)	2%	-11%	21µM*	0%	?	?
CCNc1ncc2nc(-c3ccccc3)c(=O)n(Cc3cccc(OC)c3)c2n1	·	2%	1%	·	·	·
CCOC(=O)c1cc2[nH]c3ccccc3c2[n+](-c2ccc([N+](=O)[O-])cc2)c1N	-29%	12µM*	8.2µM*	?	i	?
CC(=O)c1ccc(NC(=O)NCCc2c[nH]c3ccccc23)cc1	·	?	?	·	i	i
COc1ccc(C(=O)Nc2cccnc2Sc2ccc(Cl)cc2)cc1	-19%	-20%	?	4%	i	i
CN(C)CCCN(Cc1ccccc1)C(=S)Nc1ccc(OC(F)F)cc1	-1%	-1%	-19%	-6%	?	i
CC1(C)OCC(N)(CO)CO1	2%	0%	-18%	0%	i	i
O=C(c1ccc([N+](=O)[O-])o1)N1CCc2ccccc2C1	-22%	21µM*	15µM*	-2%	?	i
CCN1c2ccccc2-c2nc3ccccc3n2C1c1ccccn1 (centres undefined)	-13%	?	16µM*	-8%	i	i
O=C(N/C(=C\c1cccc([N+](=O)[O-])c1)C(=O)N1CCOCC1)c1ccco1	22%	1%	-9%	14%	i	i
CC(C)n1nnnc1C1c2ccccc2C(=O)N1Cc1ccco1 (centres undefined)	8%	0%	-21%	0%	i	i
CCOc1ccccc1CNS(=O)(=O)c1ccc2c(c1)CCCN2C(C)=O	·	?	?	·	i	i
O=C(CCNS(=O)(=O)c1ccc(Cl)cc1)N1CCN(Cc2ccccc2)CC1	5%	-24%	-17%	0%	?	i
CN(c1ccc(C(=O)Nc2ccccc2Sc2ccccc2)cc1)S(C)(=O)=O	-19%	?	21µM*	-14%	?	i
Cc1nc(N2CCC(C(N)=O)CC2)c2c(-c3cccs3)csc2n1	-22%	?	21µM*	-23%	i	?
CC(C)C(=O)N1CCC1(C)C(=O)Nc1ccc(-n2cccc2)cc1 (centres undefined)	-1%	?	?	5%	i	i
O=C1OC(COc2ccc(Br)cc2)CN1c1ccccc1 (centres undefined)	15%	15%	1%	16%	i	i
COc1cccc(CNC(=O)[C@@H]2CCCN2C(=O)[C@H]2CCCCN2C(=O)c2c(F)cccc2F)c1	11%	-27%	?	16%	?	i
CCCn1c(CCC(=O)Nc2ccc(OCC)cc2)nc2cccnc21	·	?	?	·	?	i
COC(=O)/C(=C1/Oc2cc(C)oc(=O)c2S1)C(F)(F)F	15µM*	2.3µM*	2.1µM*	-17%	i	i
CCOC(=O)c1ccccc1NC(=O)CN1C(=O)CC(c2ccccc2)Sc2ccccc21 (centres undefined)	·	·	·	·	12µM*	?
O=C(Nc1ccc(N2CCCCC2)cc1)c1cc([N+](=O)[O-])cc([N+](=O)[O-])c1	4%	2%	-18%	0%	i	i
c1ccc(CCNc2nc(-c3ccncc3)nc3ccccc23)cc1	4.1µM*	21µM*	18µM*	?	15µM*	?
Cc1cccn2c(=O)cc(COc3ccc(NC(=O)COc4ccc(F)cc4)cc3)nc12	·	?	-21%	·	i	i
COc1cccc(CN(C(=O)c2cccc(C)c2)C2CCS(=O)(=O)C2)c1 (centres undefined)	·	-3%	1%	·	i	i
SMILES	HT1080 IDH1KD tx	TDP1 cell CPT	TDP1 cell noCPT	HT1080-NT tox	KB-V1 cytotox	KB-3-1 cytotox
COCCNC(=O)c1cc2c(c(-c3cccc(-c4cc5ccccc5o4)c3)n1)[C@@H](CCO)N(S(=O)C(C)(C)C)C2 (some centres undefined)	?	16µM*	?	-12%	i	i
CCSc1nc2c(c(=O)[nH]c(=O)n2C)n1CC(O)COc1ccccc1C (centres undefined)	-11%	15µM*	?	-15%	18µM*	i
C=CCc1ccccc1OCC(O)CN(C(C)C)C(C)C (centres undefined)	-1%	-24%	23µM*	-6%	i	i
Cc1cc(NS(=O)(=O)c2ccc(NC(=O)c3ccc([N+](=O)[O-])s3)cc2)nc(C)n1	-30%	-27%	1%	-18%	i	?
O=C(Cn1c(=O)n(-c2ccccc2Cl)c(=O)c2sc3ccccc3c21)NC1CCCCC1	·	-19%	?	·	i	i
Cn1c(NCCN2CCCC2)nc2cc(-c3ccccc3)sc2c1=O	13µM*	?	?	?	i	i
CSc1ccc(Cn2c(C)c(C(=O)NCc3ccco3)sc2=O)cc1	-11%	?	?	-8%	?	i
CN(C(=O)c1cccc(NC(=O)Cc2ccc(NC(=O)C3CCN(C(=O)c4ccccc4)CC3)cc2)c1)C1CCCCC1	-24%	23µM*	?	-5%	i	i
CC(=O)Nc1ccccc1-c1nc(CNC(=O)c2ccc(-n3cccn3)cc2)c(C)o1	·	-13%[9.04 µM]	-20%	·	·	·
CCOCCCn1c(=N)c(C(=O)NCc2ccc3c(c2)OCO3)cc2c(=O)n3cccc(C)c3nc21	?	?	?	3%[9.24 µM]	i	6.5µM*
CC(=O)Nc1nc2ccccc2n1CCOc1ccccc1Cl	-20%	?	15µM*	-13%	i	?
O=C(C1=C[C@H](c2coc3ccccc3c2=O)C[C@H](OCCCCO)O1)N1CCN(Cc2ccc3c(c2)OCO3)CC1	-1%	21µM*	16µM*	-3%	i	i
COc1ccccc1-c1cnnc(N/N=C/c2ccc(-c3cccc(Br)c3)o2)n1	4%	15µM*	23µM*	11%	i	i
CCSc1nnc(SCC(=O)c2c(N)n(C)c(=O)n(C)c2=O)s1	-6%	?	23µM*	8%	i	i
COc1ccc(-n2c(COc3cccc4ccccc34)nnc2SCC#N)cc1	?	?	?	?	i	?
COc1cc(NC(=O)CN2CCN(c3ccccn3)CC2)cc(OC)c1OC	-5%	-29%	-19%	-4%	i	i

High-throughput results from PubChem.
